Most compounds without a hit are left out; they make up all but 3.5% or so of the library.
UHRF1 MBD2 ctr: UHRF1 methyl-DNA binding inhibition; AID 687016; actives 0.75% (n = 370,000); inhibition, % at 4.4 µM; Q96T88; UHRF1 binding to methylated oligo, TR-FRET; in the data active = inhibition above about 21%;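 note: UHRF1 SRA domain binding a hemimethylated CpG hairpin DNA probe; 0% = median of test compound wells and 100% = reference inhibitor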
MBD2 inh: blocks human MBD2 binding to methylated DNA. Q9UBB5. TR-FRET, MBD2 binding to methylated oligonucleotide. inhibition, % at 4.4 µM. actives 0.31% (n = 370,000); in the data active = inhibition above about 13%
Target sequence (Q9UBB5 whole entry, looked up): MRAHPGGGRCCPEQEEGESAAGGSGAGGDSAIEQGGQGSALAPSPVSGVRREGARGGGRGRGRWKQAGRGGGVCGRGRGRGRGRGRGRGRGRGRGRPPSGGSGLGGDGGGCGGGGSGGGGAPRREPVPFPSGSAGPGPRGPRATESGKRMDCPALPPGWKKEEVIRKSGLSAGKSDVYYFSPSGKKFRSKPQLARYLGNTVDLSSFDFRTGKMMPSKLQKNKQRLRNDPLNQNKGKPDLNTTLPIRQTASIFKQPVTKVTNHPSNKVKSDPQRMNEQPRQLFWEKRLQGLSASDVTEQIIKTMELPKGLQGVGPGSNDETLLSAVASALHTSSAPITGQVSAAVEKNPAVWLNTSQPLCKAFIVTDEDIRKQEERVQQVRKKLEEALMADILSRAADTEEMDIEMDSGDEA
DNMT1 block: inhibitors of human DNMT1; DNMT1 molecular beacon, Hinp1I cleavage, fluorescence; inhibition (reported as % activation of signal), % at 10 µM; actives 0.83% (n = 360,000); in the data active = inhibition above about 50%
LEDGF integ inh: blocks HIV-1 LEDGF/p75-dependent DNA integration. actives 0.64% (n = 370,000). inhibition, % at 3.7 µM. TR-FRET IN-LEDGF/p75 DNA integration, Eu/Cy5;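 active = inhibition above the screen-wide mean plus 3 SD, cut at about 13% in these data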;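 note: signal is the Cy5 over europium emission ratio at 671 and 618 nm; 0% = plate median of compound wells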
PG9 binder: PG9 antibody binding by small molecule. TR-FRET gp120-PG9 antibody binding. inhibition, % at 6.7 µM. actives 0.43% (n = 360,000); in the data active = inhibition above about 8.5%
rCAG binder: binds r(CAG) RNA repeats. r(CAG) RNA repeat, TO-PRO-1 dye displacement fluorescence. inhibition, % at 3 µM. actives 1.3% (n = 370,000). AID 651821;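 active = inhibition above the plate cutoff, the mean of all test compounds on that plate plus 3 SD, cut at about 35% in these data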;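 note: 0% = DMSO alone and 100% = 100 µM mitoxantrone as full dye displacement; higher means more dye released from RNA so lower well fluorescence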
rCAG bind conf: r(CAG) RNA repeat binding, confirmation | shares compounds with rCAG binder | TO-PRO-1 dye displacement fluorescence | inhibition, % at 3 µM | actives 70% (n = 4,300) | AID 652065;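 active = inhibition above a per-plate cutoff, the mean inhibition of sample wells plus 3 SD, cut at about 35% in these data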;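 note: loss of TO-PRO-1 fluorescence as compound displaces dye from 1x1 AA loop RNA; 0% = DMSO only wells and 100% = 100 µM mitoxantrone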
dCAG dye counter: DNA CAG dye complex inhibition counter-screen; shares compounds with rCAG binder; d(CAG) DNA oligo TO-PRO-1 dye displacement, fluorescence; inhibition, % at 3 µM; actives 94% (n = 4,300);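 active = inhibition above its plate's cutoff, the mean test-well inhibition plus 3 SD, cut at about 4.8% in these data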;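 note: 0% = DNA dye mix with DMSO and 100% = 100 µM mitoxantrone; hits displace the dye from DNA and so lower well fluorescence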
DNA CAG DR: DNA CAG dye complex inhibition, dose response counter-screen; AID 686960; actives 20% (n = 250); DNA CAG/GTC duplex TO-PRO-1 dye displacement fluorescence; shares compounds with rCAG binder; IC50, µM; in the data active = IC50 below about 10 µM
Numbers without * were called inactive; i = inactive; / = no result shown.

SMILES | UHRF1 MBD2 ctr | MBD2 inh | DNMT1 block | LEDGF integ inh | PG9 binder | rCAG binder | rCAG bind conf | dCAG dye counter | others
O=C(NCCc1ccccc1)c1ccc2c(=O)[nH]c3c(C(=O)NCC4CCCO4)sc(=S)n3c2c1 (stereo unspecified) | -6 | -2 | -15 | 3 | -4 | 91* | 93* | 71*
CCOc1cc(CNC(=O)CCCn2c(=O)c3cccn3c3cccnc32)cc(OCC)c1OCC | 1 | 0 | -1 | 2 | 1 | -7 | / | /
COc1ccc(C(=O)N2CCC(C)(C(=O)NS(=O)(=O)C3CC3)C2)c(OC)c1 (stereo unspecified) | 1 | 2 | 3 | 3 | -1 | 3 | / | /
Cn1c(SCC(=O)OCc2ccccc2)nnc1-c1ccco1 | 9 | 6 | 0 | -1 | 1 | -3 | / | /
CCOC(=O)c1c(C)[nH]c(C(=O)N(C)Cc2cccc(OC)c2OC)c1C | -1 | 6 | 3 | -1 | 1 | -9 | / | /
O=C(O)c1[nH]c2ccccc2c1C(c1c(F)cccc1Cl)c1c(C(=O)O)[nH]c2ccccc12 | -1 | -5 | 0 | 4 | -1 | 57* | 32 | 8.0*
CC(C)(C)OC(=O)N1CCC(c2cc(=O)n3[nH]cc(C(=O)NC4CCCC4)c3n2)CC1 | -2 | -1 | -2 | 8 | 2 | 55* | 48* | 13*
COc1ccc([C@@H]2CC=C(C(=O)O)[C@H](c3ccccc3F)N2S(=O)(=O)c2ccccc2C)cc1 | 3 | 1 | 2 | 4 | -1 | 41* | 41* | 11*
Cc1ccc(Nc2nnc(SC/C(O)=C(\C#N)c3nc4ccccc4[nH]3)s2)c(C)c1 | -5 | -4 | -20 | 2 | 0 | 39* | 41* | 16*
CCOc1cc([N+](=O)[O-])cc(/C=C2/NC(=O)N(Cc3ccccc3F)C2=O)c1O | -8 | -5 | 8 | -6 | -11 | 46* | 47* | 14*
O=C(Cc1cccc2ccccc12)Nc1cc(Cl)ccc1C(=O)O | 1 | 2 | -2 | 6 | 0 | 46* | 35* | 8.1*
CC1(C(=O)NS(=O)(=O)c2ccc(Cl)cc2)CCN1C(=O)Cc1ccsc1 (stereo unspecified) | 14 | 1 | 7 | -1 | -1 | 4 | / | /
CCCC(=O)Nc1cc(C)c2c(=O)oc3ccccc3c2n1 | 0 | 1 | -2 | -4 | -1 | 3 | / | /
O=C(Cc1ccccc1)N/N=C/c1cc(Br)cc(Br)c1O | -2 | 2 | 0 | -2 | -1 | 11 | / | /
CCCN1C(=O)c2ccc(C(=O)Nc3ccccc3C(=O)O)cc2C1=O | -1 | 8 | 0 | -2 | 0 | 54* | 36* | 7.0*
COc1ccc(Cl)cc1C(=O)NCCc1ccc(S(=O)(=O)NC(=O)NC2CCCCC2)cc1 | -94 | -10 | 0 | 4 | 1 | 41* | 31 | 8.0*
Cc1ccc(C2CC2C(=O)NNC(=S)Nc2cccc(Cl)c2)cc1 (stereo unspecified) | -1 | -1 | -3 | -5 | 0 | 52* | 51* | 19*
O=C(Nc1nc2ncccn2c1-c1ccc(F)c(F)c1)C1CC1 | -4 | 0 | / | 7 | / | 0 | / | /
CC(C)CN(c1ccccc1)S(=O)(=O)c1nnc(NC(=O)c2ccco2)s1 | -2 | 0 | 7 | 3 | 0 | 48* | 48* | 16*
O=C(CSc1nc2ccccc2c(=O)n1-c1ccc(OC(F)F)cc1)NC1CC1 | -4 | -1 | -1 | -1 | 0 | 2 | / | /
O=C(NCCO)C(=O)c1c(-c2ccc(Cl)cc2)cc2ccccn12 | -4 | 1 | -2 | 3 | -3 | 2 | / | /
N#CC(C#N)=NNc1ccc(S(=O)(=O)N2CCCCC2)cc1 | 1 | 1 | -21 | 3 | -3 | 46* | 41* | 15*
Cc1cc(Cl)ccc1OC(C)C(=O)Nc1ccc(C(=O)Nc2ccccc2C(=O)O)cc1 (stereo unspecified) | 2 | 0 | -4 | 0 | -1 | 77* | 87* | 62*
Cc1ccc(OCCCC(=O)Nc2ccc(S(=O)(=O)Nc3cc(C)on3)cc2)cc1 | -2 | 0 | -2 | 1 | 1 | 49* | 36* | 12*
CCc1cc2ccc(C)cc2nc1SCC(=O)Nc1cc(OC)c(OC)cc1C(=O)O | 0 | 4 | -5 | 1 | 2 | 45* | 76* | 28* | DNA CAG DR=i
SMILES | UHRF1 MBD2 ctr | MBD2 inh | DNMT1 block | LEDGF integ inh | PG9 binder | rCAG binder | rCAG bind conf | dCAG dye counter | others
COc1ccc(-n2c(SCC(=O)N/N=C/c3ccccc3OCC(=O)O)nc3ccccc3c2=O)cc1 | 8 | 7 | -1 | 3 | 1 | 43* | 47* | 13*
CC1=Nc2ccccc2/C1=C/c1c(N)n2c(S(=O)(=O)CC(C)C)nsc2nc1=O | -1 | 0 | -4 | -2 | 1 | 78* | 78* | 46*
Cc1cccc(C)c1NC(=O)C1(C)CSCC(=O)N1Cc1ccco1 (stereo unspecified) | 0 | -1 | / | 3 | -1 | 4 | / | /
Cc1ccc(S(=O)(=O)NN2C(=O)/C(=C/c3ccccn3)SC2=S)cc1 | 2 | -2 | 7 | -1 | -2 | 45* | 35* | 8.5*
Cc1nc2c(C(=O)NCCC(C)C)c[nH]n2c(=O)c1Cc1ccccc1F | -2 | 1 | 11 | 8 | -1 | 69* | 76* | 42*
CCCN1C(=O)c2ccc(C(=O)Nc3cc(C)ccc3O)cc2C1=O | 4 | -2 | 3 | 3 | -2 | 6 | / | /
CCc1ccc2nc(N(CCN(C)C)C(=O)c3ccc4ncsc4c3)sc2c1 | 5 | 5 | -3 | -2 | 0 | -6 | / | /
Cc1c(C(=O)Nc2ccccc2)cn2c(nc3ccccc32)c1C#N | 0 | -2 | 24 | -4 | 1 | 4 | / | /
O=C(O)CCN1C(=O)/C(=C\c2cccc(OCC(=O)Nc3ccc(Cl)cc3)c2)SC1=S | -8 | -4 | -2 | 8 | 1 | 71* | 82* | 43*
O=C1OC(c2ccc3ccccc3c2O)(c2ccc3ccccc3c2O)c2ccccc21 | -3 | -6 | -22 | 5 | 1 | 63* | 70* | 35*
FC(F)(F)c1ccccc1Cc1c(-c2cccc(Cl)c2)nc2ccc(Br)cn12 | 1 | 4 | 18 | 2 | 0 | 31 | / | /
O=C(Nc1ccc(Br)cc1C(=O)O)c1ccc2c(c1)C(=O)N(Cc1ccccc1)C2=O | 1 | 7 | 2 | 0 | -2 | 49* | 87* | 77*
